Only some compounds are listed: those with a hit (about 4.8% of all), similar ones and a draw of the others.
DAX1 inh-1 = inhibits human nuclear receptor DAX1 | P51843 | HEK293 Gal4-DAX1 luciferase reporter, luminescence | inhibition, % at 6.75 µM | 340,000 tested, 0.99% active | AID 504766;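 active = inhibition above the mean over all tested compounds plus 3 SD, cut at about 4.2% in these data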;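 also: 0% = DAX1-transfected cells with DMSO and 100% = empty-vector control cells with DMSO; inhibition shows as a rise in luminescence from relieved DAX1 repression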
Target sequence (P51843 207-470 limits assumed): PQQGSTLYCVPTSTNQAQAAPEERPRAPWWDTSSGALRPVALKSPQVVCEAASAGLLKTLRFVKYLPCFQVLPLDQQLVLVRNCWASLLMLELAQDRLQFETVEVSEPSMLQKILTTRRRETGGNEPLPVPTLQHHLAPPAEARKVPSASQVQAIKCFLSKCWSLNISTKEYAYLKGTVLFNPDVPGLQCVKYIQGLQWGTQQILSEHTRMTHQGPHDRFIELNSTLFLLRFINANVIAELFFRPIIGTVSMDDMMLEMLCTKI
hgDAF-12 ag = agonists of H. glycines DAF-12 nuclear receptor | HEK293 GAL4-hgDAF12 UAS-luciferase reporter, agonist luminescence; normalized to butyrate control | activation, % at 6.8 µM | 370,000 tested, 1.8% active;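 active = activation above a cutoff set at the mean of all screened compounds plus 3 SD, cut at about 10% in these data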;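 also: 0% = DMSO wells and 100% = sodium butyrate wells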
hcDAF12 agonist = activates DAF-12 receptor from parasite H. contortus; HEK293 hcDAF-12 lit1-tk-luc reporter, luminescence; 0% DMSO, 100% Δ7-dafachronic acid; activation, % at 6.8 µM; AID 652067; 370,000 tested, 1.4% active;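 active = activation above the mean of all tested compounds plus 3 SD, cut at about 5.5% in these data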;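 also: 100% = response to 3 µM Δ7-dafachronic acid high control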
SMARCA2 activ = increases SMARCA2 function in MMTV reporter cells | activation, % at 9.1 µM | AID 652017 | MG213 cells, MMTV-luciferase reporter, dexamethasone, overnight | 370,000 tested, 1% active; in the data active = activation above about 7.8%;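 also: 0% = vehicle wells and 100% = reference activator wells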
DAX1 inh-2 = DAX1 (NR0B1) inhibition, primary screen; HEK293T StAR-luciferase reporter, SF-1/DAX-1 repression relief; 370,000 tested, 1.1% active; inhibition, % at 6.8 µM;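 active = inhibition above the mean over all tested compounds plus 3 SD, cut at about 3.6% in these data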;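 also: 0% = DAX-1 cells with DMSO and 100% = cells lacking DAX-1 with DMSO; higher inhibition means more luminescence from relief of DAX-1 repression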
ssDAF12 agonist = S. stercoralis DAF-12 activation, primary screen | HEK293 ssDAF-12/GRIP1 lit1-tk-luc reporter, luminescence; % of 3 µM dafachronic acid response | activation, % at 6.8 µM | 370,000 tested, 1% active;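 active = activation above the mean over all tested compounds plus 3 SD, cut at about 0.9% in these data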;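 also: 0% = DMSO-only wells and 100% = 3 µM delta7-dafachronic acid wells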
Starred values were filed as active, the others as inactive; . = not tested or not shown.

SMILES	DAX1 inh-1	hgDAF-12 ag	hcDAF12 agonist	SMARCA2 activ	DAX1 inh-2	ssDAF12 agonist
COc1cc(NC(=O)c2cc3ccccc3o2)c(OC)cc1Br	-0.1	5.6	1.4	0.8	0.9	0.2
COC(=O)N(C)C[C@@H]1OCc2ccccc2-c2c(n(C)c3ccccc23)C(=O)N([C@H](C)CO)C[C@@H]1C	0.8	-2.9	-0.3	3.9	3.8*	-1.0
O=C(C(=O)N1CCN(C(=O)Cc2ccccc2)CC1)c1cccc(C(F)(F)F)c1	.	-0.8	-1.0	-1.5	0.0	-0.8
Cc1cccc(NNC(=S)Nc2c(C)cccc2C)c1	-0.8	-2.5	-1.4	2.5	-0.5	-1.4
CN1C(=O)c2ccc(C(=O)NC3CCCCC3)cc2C1=O	1.6	2.3	-0.4	0.7	-0.5	1.0*
COC(=O)c1cc2c(c3c4cc(OC)ccc4n(S(=O)(=O)c4ccc(OC)cc4)c13)C(=O)N(Cc1ccccc1)C2	.	1.2	-0.2	-1.0	-0.2	-1.2
O=C(C1CC1)N1CCc2cc(Br)c(S(=O)(=O)NCCCN3CCCCC3)cc21	.	-2.2	-0.2	-1.9	0.6	-1.2
O=C(O)C1CCCCC1C(=O)N1CCCC1 (stereo unspecified)	-0.1	2.1	0.1	-4.1	0.6	1.5*
CC(C)[C@H](NC(=O)CC1CCCC1)C(=O)N1CCC[C@H]1C(=O)NCCc1ccccc1Cl	.	-1.5	-1.0	-1.4	-0.3	-0.8
Cc1ccc2cc(CCNC(=O)c3ccco3)c(=O)[nH]c2c1C	2.6	12.9*	6.5*	7.7	4.4*	-0.5
COc1cccc(-c2nnc(SCC(=O)N3CC(C)CC(C)C3)o2)c1 (stereo unspecified)	6.7*	-0.9	-3.9	-0.6	0.2	-1.2
C/C=C/c1ccc([C@H]2[C@@H](CN(CC(C)C)S(=O)(=O)c3ccccc3[N+](=O)[O-])N(C(=O)Nc3cccc(OC)c3)[C@H]2CO)cc1	.	-1.6	-2.1	0.1	-0.2	-1.6
O=C(Nc1ccc(Br)cc1)c1cnc[nH]1	3.0	10.5*	6.5*	0.3	0.3	0.5
COc1ccccc1C(=O)N1CCN(C(=O)[C@@H](Cc2ccccc2)NC(=O)[C@H]2O[C@@H](n3ccc(N)nc3=O)[C@H](O)[C@@H]2O)CC1	.	3.6	-0.5	-0.6	0.4	-0.9
CCOc1ccc2nc(NC(=O)Cc3cccs3)sc2c1	-0.2	.	.	.	.	.
O=C(NC(C(=O)N/N=C/c1ccccn1)c1n[nH]c(=O)c2ccccc12)c1ccccc1 (stereo unspecified)	0.6	3.8	3.5	7.9*	0.0	-0.4
CC(=O)Oc1cccc(C(=O)Nc2ccc(NC(=O)c3cccs3)cc2)c1	-0.6	5.2	0.1	2.7	4.5*	-0.5
O=C(CN1C(=O)NC2(CCCC2)C1=O)Nc1nc2ccccc2s1	3.5	4.7	5.8*	1.6	1.4	0.7
COc1ccc(/C=N/NC(=O)c2ccoc2C)cc1OC	0.9	1.6	1.2	-3.1	0.1	0.2
Cc1nc(/C(N)=N/OC(=O)c2c(-c3ccccc3Cl)noc2C)cs1	5.9*	-2.6	0.1	-0.6	0.3	-1.6
COc1ccc(CN2C(=O)c3cccnc3C2=O)cc1S(=O)(=O)NC(C)C	5.8*	3.4	1.1	-2.3	0.3	-0.2
COc1ccc(Cn2c(C)c(CC(=O)Nc3ccc(Oc4cccnc4)c(C)c3)c3ccccc32)cc1	.	1.1	1.3	-1.8	-1.0	-0.3
O=c1c2cc(NC(=S)N3CCCCC3)ccc2nc2n1CCCCC2	0.0	5.3	0.2	-2.6	-0.5	1.1*
CCC(C(=O)NC(C)(C)C)N(C(=O)Cn1nnc(-c2ccccc2F)n1)c1cccc2c1CCCC2 (stereo unspecified)	4.3*	-1.6	0.4	-1.1	0.7	-1.3
Cc1cc(C)n(-c2cc(C(C)(C)C)nc3c(-c4ccccc4)cnn23)n1	5.2*	10.6*	3.4	4.0	2.5	-0.3
SMILES	DAX1 inh-1	hgDAF-12 ag	hcDAF12 agonist	SMARCA2 activ	DAX1 inh-2	ssDAF12 agonist
O=C1NCCNC1(c1c[nH]c2ccccc12)C(F)(F)F (stereo unspecified)	0.6	2.9	5.0	1.1	0.4	1.4*
Cc1ccc(S(=O)(=O)N2CCN(c3cnn(-c4ccccc4)c(=O)c3Cl)CC2)cc1	4.7*	0.3	-0.2	0.2	0.8	-1.4
Cc1c(C(=O)Nc2nnc(C3CC3)s2)oc2ccccc12	1.2	10.9*	6.4*	3.4	2.3	0.6
Clc1ccccc1Cn1nnc(-c2ccccc2)n1	-0.1	2.0	0.1	1.8	0.3	4.3*
c1nc(NCC2CC2)c2cc(-c3ccc4c(c3)OCO4)ccc2n1	.	7.2	3.2	.	.	0.0
COc1ccc(NC2=Nc3cccc4cccc2c34)cc1OC	-1.1	-0.6	-3.0	-0.8	-1.2	-1.4
Clc1ccc(-c2nnc(-c3ccccc3)nc2-c2c[nH]c3ccccc23)cc1	0.6	6.0	4.3	1.4	0.0	1.6*
CCOc1ccc2ccccc2c1CNc1nnnn1CC	4.9*	1.5	0.0	2.3	-0.2	-0.6
CCOC(=O)C(=CNNc1c(C)csc1C(=O)OC)C(=O)OCC	0.5	-0.8	6.3*	-4.3	-0.4	-0.4
O=c1c2c3c(sc2n2c(=S)[nH]nc2n1-c1ccccc1)CCC3	.	-0.1	-1.4	-5.0	-0.7	-1.7
Cc1oc2c(C)c(O)ccc2c(=O)c1-c1nncn1-c1ccccc1	7.1*	4.7	2.0	0.6	-0.2	-1.1
N/C(Cc1cccs1)=N\OC(=O)COc1ccc(Br)cc1Cl	2.5	8.6	0.5	7.7	1.2	-0.3
O=C(Nc1ccc2ncccc2c1)c1ccccc1Br	2.3	.	.	.	.	.
CN(C)c1ccc(/C=C/C(=O)c2ccccc2O)cc1	5.8*	10.6*	0.7	3.3	2.0	-0.3
COc1ccc2c(c1C(=O)/C=C/c1ccccc1)OC(C)(C)C=C2	.	1.0	-2.5	.	.	-1.4
C[C@@H]1CN(c2ccc(N3CCN(C(=O)OC(C)(C)C)C[C@@H]3C)cc2C#N)C[C@H](C)O1	.	7.9	0.7	-3.9	-1.1	-0.8
Cc1ccc(S(=O)(=O)N2CCCc3nc(-c4ccccc4)ccc32)cc1	.	0.9	-0.5	-1.3	-0.9	-1.1
COc1ccccc1C(=O)n1nc(C)cc1C	0.6	-1.0	-0.4	-0.8	-0.6	-0.8
O=C(NCCOc1ccccc1F)c1cc(F)c(F)cc1Cl	1.3	13.0*	4.9	6.0	3.7*	1.2*
CCOc1ccc(C(=O)Nc2nc3ccccc3[nH]2)cc1OCC	-3.1	-4.7	-2.9	-2.0	-2.8	-2.1
